According to the supplement of paper PMC10849652:
The full data set covers some 8,800 targets. This sample favours those with a hit. About 0.5% of all pairs of compound and target were hits.

compound: C/C(=N\NC(=O)C1=CC(=CC=C1)S(=O)(=O)N2CCOCC2)/C3=C(C=CC(=C3)Cl)O; experiment: log2 fold change, soluble protein after heating vs DMSO (PISA); higher = thermal stabilisation; K562 lysate, 10 uM; active = over 0.2 and 3.5 SD of the protein, either way, in both replicates (recomputed)
How it was run: (§1)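 A 30 min treatment with 10 μM compound was applied to crude K562 extract at 1 mg/mL protein in PBS pH 7.4 with 1 mM MgCl2. Heating for 3 min spanned 48°C-58°C, after which aliquots were pooled, adjusted to 0.5% NP-40 at 4°C and spun at 21,000xg for 90 min. TMTpro 16plex LC-MS/MS of the supernatant, with channel sums equalised, gave values recorded as log-two fold change in thermal stability against solvent controls, from duplicates.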

Chain of UniProt Q16850 (Q16850 whole entry, looked up): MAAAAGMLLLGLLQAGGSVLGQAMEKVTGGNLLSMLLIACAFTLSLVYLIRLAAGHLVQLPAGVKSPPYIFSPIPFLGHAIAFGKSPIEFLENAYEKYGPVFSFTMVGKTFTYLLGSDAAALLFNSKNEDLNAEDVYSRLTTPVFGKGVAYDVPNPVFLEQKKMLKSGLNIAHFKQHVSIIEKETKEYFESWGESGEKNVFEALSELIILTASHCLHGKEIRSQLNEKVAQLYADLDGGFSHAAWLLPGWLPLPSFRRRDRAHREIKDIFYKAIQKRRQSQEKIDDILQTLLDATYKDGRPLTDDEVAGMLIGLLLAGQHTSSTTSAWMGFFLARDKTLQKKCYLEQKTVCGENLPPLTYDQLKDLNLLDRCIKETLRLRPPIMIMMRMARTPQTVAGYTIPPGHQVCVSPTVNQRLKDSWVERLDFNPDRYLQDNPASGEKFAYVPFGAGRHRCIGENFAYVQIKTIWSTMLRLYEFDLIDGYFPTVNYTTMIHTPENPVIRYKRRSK
Chain of UniProt Q13057 (Q13057 whole entry, looked up): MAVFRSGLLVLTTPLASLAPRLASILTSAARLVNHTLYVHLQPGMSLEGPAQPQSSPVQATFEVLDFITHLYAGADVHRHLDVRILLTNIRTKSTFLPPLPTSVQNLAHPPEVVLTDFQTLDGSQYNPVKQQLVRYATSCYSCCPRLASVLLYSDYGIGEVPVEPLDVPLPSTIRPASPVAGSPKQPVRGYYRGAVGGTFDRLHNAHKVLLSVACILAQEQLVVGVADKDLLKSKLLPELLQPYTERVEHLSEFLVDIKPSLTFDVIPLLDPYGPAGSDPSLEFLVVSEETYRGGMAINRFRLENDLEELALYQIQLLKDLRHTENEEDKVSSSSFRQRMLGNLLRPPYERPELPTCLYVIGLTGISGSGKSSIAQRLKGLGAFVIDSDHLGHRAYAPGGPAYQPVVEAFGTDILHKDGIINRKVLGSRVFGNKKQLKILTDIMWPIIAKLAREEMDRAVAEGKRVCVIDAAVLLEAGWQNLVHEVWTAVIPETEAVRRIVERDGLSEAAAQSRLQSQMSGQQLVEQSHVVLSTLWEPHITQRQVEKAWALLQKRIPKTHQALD
Chain of UniProt P57737 (P57737 whole entry, looked up): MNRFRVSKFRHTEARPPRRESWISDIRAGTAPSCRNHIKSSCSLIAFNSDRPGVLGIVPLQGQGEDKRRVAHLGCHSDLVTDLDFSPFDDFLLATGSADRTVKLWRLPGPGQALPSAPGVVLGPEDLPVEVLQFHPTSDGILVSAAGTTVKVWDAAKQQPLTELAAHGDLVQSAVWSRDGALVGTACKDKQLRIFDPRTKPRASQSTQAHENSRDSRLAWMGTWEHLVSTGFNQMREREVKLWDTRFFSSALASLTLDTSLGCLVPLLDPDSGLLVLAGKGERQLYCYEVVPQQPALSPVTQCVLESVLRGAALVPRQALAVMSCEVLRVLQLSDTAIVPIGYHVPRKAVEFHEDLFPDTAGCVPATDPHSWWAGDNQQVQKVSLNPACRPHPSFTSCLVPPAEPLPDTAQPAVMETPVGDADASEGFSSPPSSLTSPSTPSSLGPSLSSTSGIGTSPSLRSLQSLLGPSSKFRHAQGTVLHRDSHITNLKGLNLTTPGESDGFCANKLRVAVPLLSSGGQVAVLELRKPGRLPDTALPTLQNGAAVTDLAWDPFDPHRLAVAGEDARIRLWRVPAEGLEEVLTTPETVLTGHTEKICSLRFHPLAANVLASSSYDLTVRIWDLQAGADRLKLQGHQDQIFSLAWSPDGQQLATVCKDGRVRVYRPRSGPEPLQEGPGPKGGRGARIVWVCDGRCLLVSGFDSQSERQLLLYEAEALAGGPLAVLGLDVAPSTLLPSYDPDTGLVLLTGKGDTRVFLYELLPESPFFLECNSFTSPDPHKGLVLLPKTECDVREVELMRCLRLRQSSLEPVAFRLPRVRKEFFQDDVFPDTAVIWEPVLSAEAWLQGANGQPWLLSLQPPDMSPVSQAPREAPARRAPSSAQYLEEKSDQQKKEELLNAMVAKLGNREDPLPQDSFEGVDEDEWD
Chain of UniProt Q9UP83 (Q9UP83 whole entry, looked up): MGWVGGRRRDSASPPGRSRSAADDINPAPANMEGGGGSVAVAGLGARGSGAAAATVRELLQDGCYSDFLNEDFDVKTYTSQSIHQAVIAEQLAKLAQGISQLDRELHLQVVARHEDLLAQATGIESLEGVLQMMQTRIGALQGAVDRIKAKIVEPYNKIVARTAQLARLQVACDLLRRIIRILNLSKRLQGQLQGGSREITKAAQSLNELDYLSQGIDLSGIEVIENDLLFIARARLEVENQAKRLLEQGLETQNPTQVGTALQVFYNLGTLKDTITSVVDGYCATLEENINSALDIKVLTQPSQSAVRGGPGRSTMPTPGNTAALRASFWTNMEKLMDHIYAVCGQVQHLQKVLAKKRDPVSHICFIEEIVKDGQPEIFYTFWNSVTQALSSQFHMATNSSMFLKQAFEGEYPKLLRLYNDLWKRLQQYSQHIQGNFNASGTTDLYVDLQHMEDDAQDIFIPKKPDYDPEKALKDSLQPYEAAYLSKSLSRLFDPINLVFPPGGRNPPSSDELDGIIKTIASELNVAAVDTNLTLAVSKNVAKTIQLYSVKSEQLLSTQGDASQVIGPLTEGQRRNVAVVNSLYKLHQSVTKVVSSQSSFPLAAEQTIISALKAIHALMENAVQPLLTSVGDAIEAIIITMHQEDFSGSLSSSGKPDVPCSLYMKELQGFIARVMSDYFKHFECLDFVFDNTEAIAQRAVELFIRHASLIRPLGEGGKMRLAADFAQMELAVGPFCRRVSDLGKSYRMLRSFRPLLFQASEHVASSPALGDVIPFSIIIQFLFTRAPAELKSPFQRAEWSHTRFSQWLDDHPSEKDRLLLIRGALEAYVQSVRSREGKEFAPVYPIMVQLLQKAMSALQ
Chain of UniProt Q8IWF6 (Q8IWF6 whole entry, looked up): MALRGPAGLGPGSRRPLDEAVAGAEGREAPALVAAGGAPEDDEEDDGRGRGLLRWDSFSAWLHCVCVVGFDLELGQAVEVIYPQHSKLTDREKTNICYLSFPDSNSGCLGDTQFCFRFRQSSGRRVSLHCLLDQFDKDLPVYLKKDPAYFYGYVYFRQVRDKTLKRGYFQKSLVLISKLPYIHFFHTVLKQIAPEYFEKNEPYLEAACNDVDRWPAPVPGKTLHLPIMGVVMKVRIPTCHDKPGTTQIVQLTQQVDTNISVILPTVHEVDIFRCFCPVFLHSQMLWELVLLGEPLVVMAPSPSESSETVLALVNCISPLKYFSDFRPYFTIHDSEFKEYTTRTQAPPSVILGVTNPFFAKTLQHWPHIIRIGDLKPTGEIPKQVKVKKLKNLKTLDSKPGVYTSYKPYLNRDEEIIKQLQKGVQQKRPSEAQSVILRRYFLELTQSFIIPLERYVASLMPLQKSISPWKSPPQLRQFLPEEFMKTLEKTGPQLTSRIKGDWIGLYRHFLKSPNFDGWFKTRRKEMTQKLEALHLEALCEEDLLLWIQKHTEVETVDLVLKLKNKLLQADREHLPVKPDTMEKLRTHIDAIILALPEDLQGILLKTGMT
Chain of UniProt Q96KC8 (Q96KC8 whole entry, looked up): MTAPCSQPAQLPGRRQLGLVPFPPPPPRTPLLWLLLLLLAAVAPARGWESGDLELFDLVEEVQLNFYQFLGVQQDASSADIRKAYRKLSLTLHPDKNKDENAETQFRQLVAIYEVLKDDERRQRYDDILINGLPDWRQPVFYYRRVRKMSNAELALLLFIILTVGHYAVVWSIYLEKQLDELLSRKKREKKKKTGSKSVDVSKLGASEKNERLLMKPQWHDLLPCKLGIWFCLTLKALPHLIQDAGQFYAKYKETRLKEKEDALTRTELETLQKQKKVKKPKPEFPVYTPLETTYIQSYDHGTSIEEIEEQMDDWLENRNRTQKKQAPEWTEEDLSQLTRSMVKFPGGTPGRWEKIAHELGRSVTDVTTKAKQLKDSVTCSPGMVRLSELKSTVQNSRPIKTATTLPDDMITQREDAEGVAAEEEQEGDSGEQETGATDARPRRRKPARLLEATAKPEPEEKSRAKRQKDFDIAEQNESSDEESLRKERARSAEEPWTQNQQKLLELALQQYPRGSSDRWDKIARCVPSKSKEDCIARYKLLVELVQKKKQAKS
Chain of UniProt O95628 (O95628 whole entry, looked up): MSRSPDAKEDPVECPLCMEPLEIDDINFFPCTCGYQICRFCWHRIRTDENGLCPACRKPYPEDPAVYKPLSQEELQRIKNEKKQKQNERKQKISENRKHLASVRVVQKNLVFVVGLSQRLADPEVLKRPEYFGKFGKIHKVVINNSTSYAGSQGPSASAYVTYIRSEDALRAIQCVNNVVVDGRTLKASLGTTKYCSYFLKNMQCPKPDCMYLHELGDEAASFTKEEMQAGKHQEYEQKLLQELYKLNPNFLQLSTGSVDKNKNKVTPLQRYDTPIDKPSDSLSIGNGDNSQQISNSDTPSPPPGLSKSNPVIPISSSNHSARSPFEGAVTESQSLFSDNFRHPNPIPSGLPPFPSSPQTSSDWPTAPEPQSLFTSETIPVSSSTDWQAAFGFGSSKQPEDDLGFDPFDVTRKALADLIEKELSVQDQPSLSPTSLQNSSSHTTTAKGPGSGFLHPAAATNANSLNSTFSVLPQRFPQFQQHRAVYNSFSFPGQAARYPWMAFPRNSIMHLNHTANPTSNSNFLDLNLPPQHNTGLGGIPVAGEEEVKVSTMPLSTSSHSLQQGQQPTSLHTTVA
Chain of UniProt Q92989 (Q92989 whole entry, looked up): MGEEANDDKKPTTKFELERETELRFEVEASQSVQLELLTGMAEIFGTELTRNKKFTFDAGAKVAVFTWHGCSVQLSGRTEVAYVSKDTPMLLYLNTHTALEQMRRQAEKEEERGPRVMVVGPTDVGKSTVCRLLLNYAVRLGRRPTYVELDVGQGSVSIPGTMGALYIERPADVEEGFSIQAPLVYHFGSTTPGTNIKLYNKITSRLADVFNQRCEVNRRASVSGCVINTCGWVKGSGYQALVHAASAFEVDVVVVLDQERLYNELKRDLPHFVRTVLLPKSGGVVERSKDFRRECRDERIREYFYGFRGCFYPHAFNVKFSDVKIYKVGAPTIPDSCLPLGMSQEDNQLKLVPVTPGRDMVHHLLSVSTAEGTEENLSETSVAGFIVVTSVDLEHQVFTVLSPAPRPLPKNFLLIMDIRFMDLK

log2 fold change, inactive:
DERA (UniProt Q9Y315) 0.008
DCP2 (UniProt Q8IU60) 0.039
DNAAF5 (UniProt Q86Y56) 0.041
CORO1A (UniProt P31146) 0.086
DIAPH3 (UniProt Q9NSV4) 0.07
CTPS1 (UniProt P17812) 0.011
CNOT2 (UniProt Q9NZN8) 0.013
CYCS (UniProt P99999) -0.121
DNAJC1 (UniProt Q96KC8) -0.011
DHRS3 (UniProt O75911) 0.08
CORO7 isoform 3 (UniProt P57737) -0.009
CYP51A1 (UniProt Q16850) 0.045
DES (UniProt P17661) 0.012
COG5 isoform 2 (UniProt Q9UP83) 0.016
DOK1 (UniProt Q99704) 0.051
CSTF2 (UniProt P33240) -0.002
CSNK2A1 (UniProt P68400) -0.111
COG2 (UniProt Q14746) 0.036
DAZAP1 (UniProt Q96EP5) 0.008
CSK (UniProt P41240) -0.025
DLGAP5 (UniProt Q15398) 0.023
COASY isoform 2 (UniProt Q13057) -0.049
DPH5 isoform 5 (UniProt Q9H2P9) -0.028
DENND6A (UniProt Q8IWF6) 0.232
CIB1 (UniProt Q99828) 0.126
DIAPH1 (UniProt H9KV28) -0.013
DNAH10 (UniProt Q8IVF4) 0.047
COMT (UniProt P21964) -0.03
CUL1 (UniProt Q13616) 0.006
CLP1 (UniProt Q92989) 0.027
CHML (UniProt P26374) -0.031
CNOT4 isoform 9 (UniProt O95628) 0.005
CSNK2B (UniProt P67870) -0.107
DARS (UniProt P14868) 0.037

compound: C1=CC(=CC=C1C2=NC3=C(N2)C=C(C=C3)C(=O)N)OC4=CC=C(C=C4)Cl; experiment: as above
How it was run: as §1

log2 fold change, inactive:
DERA (UniProt Q9Y315) 0.028
DCP2 (UniProt Q8IU60) -0.029
DNAAF5 (UniProt Q86Y56) -0.062
CORO1A (UniProt P31146) -0.032
DIAPH3 (UniProt Q9NSV4) -0.022
CTPS1 (UniProt P17812) -0.027
CNOT2 (UniProt Q9NZN8) 0.021
CYCS (UniProt P99999) -0.019
DNAJC1 (UniProt Q96KC8) -0.159
DHRS3 (UniProt O75911) 0.047
CORO7 isoform 3 (UniProt P57737) -0.079
CYP51A1 (UniProt Q16850) 0.193
DES (UniProt P17661) 0.023
COG5 isoform 2 (UniProt Q9UP83) -0.044
DOK1 (UniProt Q99704) 0.023
CSTF2 (UniProt P33240) 0.048
CSNK2A1 (UniProt P68400) -0.02
COG2 (UniProt Q14746) -0.021
DAZAP1 (UniProt Q96EP5) 0.03
CSK (UniProt P41240) -0.004
DLGAP5 (UniProt Q15398) -0.006
COASY isoform 2 (UniProt Q13057) -0.044
DPH5 isoform 5 (UniProt Q9H2P9) -0.025
DENND6A (UniProt Q8IWF6) 0.004
CIB1 (UniProt Q99828) 0.013
DIAPH1 (UniProt H9KV28) -0.053
DNAH10 (UniProt Q8IVF4) -0.059
COMT (UniProt P21964) -0.01
CUL1 (UniProt Q13616) 0.026
CLP1 (UniProt Q92989) -0.011
CHML (UniProt P26374) 0.028
CNOT4 isoform 9 (UniProt O95628) 0.015
CSNK2B (UniProt P67870) -0.039
DARS (UniProt P14868) -0.039

compound: C1=CC2=C(C=CC(=C2)/C=C\3/C(=O)NC(=NCC4=CC=CS4)S3)N=C1; experiment: as above
How it was run: as §1

log2 fold change, inactive:
DERA (UniProt Q9Y315) 0.014
DCP2 (UniProt Q8IU60) -0.064
DNAAF5 (UniProt Q86Y56) -0.057
CORO1A (UniProt P31146) 0.036
DIAPH3 (UniProt Q9NSV4) 0.05
CTPS1 (UniProt P17812) -0.009
CNOT2 (UniProt Q9NZN8) 0.015
CYCS (UniProt P99999) -0.006
DNAJC1 (UniProt Q96KC8) -0.053
DHRS3 (UniProt O75911) -0.008
CORO7 isoform 3 (UniProt P57737) 0.013
CYP51A1 (UniProt Q16850) 0.058
DES (UniProt P17661) -0.074
COG5 isoform 2 (UniProt Q9UP83) 0.001
DOK1 (UniProt Q99704) 0.015
CSTF2 (UniProt P33240) -0.048
CSNK2A1 (UniProt P68400) 0.225
COG2 (UniProt Q14746) -0.022
DAZAP1 (UniProt Q96EP5) 0.023
CSK (UniProt P41240) -0.028
DLGAP5 (UniProt Q15398) -0.024
COASY isoform 2 (UniProt Q13057) -0.007
DPH5 isoform 5 (UniProt Q9H2P9) 0.066
DENND6A (UniProt Q8IWF6) 0.073
CIB1 (UniProt Q99828) 0.042
DIAPH1 (UniProt H9KV28) 0.005
DNAH10 (UniProt Q8IVF4) -0.053
COMT (UniProt P21964) 0.011
CUL1 (UniProt Q13616) 0.01
CLP1 (UniProt Q92989) -0.001
CHML (UniProt P26374) -0.026
CNOT4 isoform 9 (UniProt O95628) -0.04
CSNK2B (UniProt P67870) 0.151
DARS (UniProt P14868) 0.027
